# Bioassay records (PubChem BioAssay)
# Hits are enriched below; roughly 6.6% of the tested compounds scored in any of these assays.
# BoNT A protease = BoNT A light chain protease inhibition; multiplex microsphere protease substrate cleavage, flow cytometry; inhibition, % at 10 µM; actives 0.17% (n = 360,000); note: plate controls were buffer without enzyme for full effect and enzyme alone for no effect
# Bead autofluor = flagged as autofluorescent in microsphere protease counterscreen. actives 3.1% (n = 360,000). fluorescence intensity (test concentration not listed). AID 624483. compound autofluorescence counterscreen, microsphere flow cytometry; hits give high values; in the data active = fluorescence intensity above about 16000; inconclusive = no clear call, values can overlap the other calls
# GDH-TPI inh = GDH-TPI coupled enzyme inhibition counter-screen; GDH-TPI coupled enzyme counterscreen, NADH absorbance; inhibition, % at 4.8 µM; actives 1.2% (n = 360,000); AID 588335; in the data active = inhibition above about 30%;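 note: 0% = DMSO wells and 100% = wells lacking the enzyme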
# BoNT F protease = blocks Botulinum neurotoxin F light chain protease; Multiplex microsphere protease cleavage assay, flow cytometry; inhibition, % at 10 µM; actives 0.22% (n = 360,000); in the data active = inhibition above about 35%, passing the limit was not always enough; inconclusive = no clear call, values can overlap the other calls; note: plate controls were buffer without enzyme for full effect and enzyme alone for no effect
# Anthrax LF inh2 = inhibitors of Bacillus anthracis lethal factor protease | P15917 | multiplex microsphere protease cleavage assay, LF | inhibition, % at 10 µM | actives 0.12% (n = 360,000); note: plate controls were buffer without enzyme for full effect and enzyme alone for no effect
# Mtb FBA inh = inhibitors of M. tuberculosis fructose-bisphosphate aldolase | P9WQA3 | purified M. tuberculosis FBA, fluorescence read-out | inhibition, % at 1 µM | actives 2.3% (n = 360,000) | AID 588726; in the data active = inhibition above about 27%;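 note: 0% = vehicle and 100% = reference inhibitor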
# Target sequence (P9WQA3 whole entry, looked up): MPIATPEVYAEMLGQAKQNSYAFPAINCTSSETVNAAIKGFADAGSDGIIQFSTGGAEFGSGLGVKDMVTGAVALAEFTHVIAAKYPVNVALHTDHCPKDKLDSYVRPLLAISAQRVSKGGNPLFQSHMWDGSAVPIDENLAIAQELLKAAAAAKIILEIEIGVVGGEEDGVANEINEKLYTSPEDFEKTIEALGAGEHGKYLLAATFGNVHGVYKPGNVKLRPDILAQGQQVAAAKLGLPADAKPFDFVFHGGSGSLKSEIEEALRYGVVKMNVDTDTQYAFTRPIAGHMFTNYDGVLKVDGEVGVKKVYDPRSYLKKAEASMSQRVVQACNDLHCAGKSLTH
# An asterisk follows results filed as active; ? = inconclusive; . = not tested or not shown; + = active, no number. Cut-off read from the data, not from the text of the source, unless noted: active = inhibition above about 30%; inconclusive = no clear call, values can overlap the other calls; inactive = below that.
SMILES,BoNT A protease,Bead autofluor,GDH-TPI inh,BoNT F protease,Anthrax LF inh2,Mtb FBA inh
CCCNC(=O)Nc1ccc2c(c1)N(C)C(=O)c1ccccc1S2,0.6,16271*,5.8,-3.3,-1.7,-0.2
COC(=O)CC1SCCNC1=O (stereo unspecified),-1.4,20974*,-0.7,-1.2,0.8,0.3
CCCCn1nnnc1C(c1cccc2ccccc12)N1CCN(C/C=C/c2ccccc2)CC1 (stereo unspecified),-0.3,5843,.,-5.9,-5.7,-2.5
O=C(Nc1c(-c2ccc3c(c2)OCO3)[nH][nH]c1=O)c1ccccc1,-1.0,5491,.,-9.9,-9.1,5.3
Cc1cc(C)c(C#N)c(SCc2ccc(C(=O)O)cc2)n1,0.4,3101,3.0,?,31.6*,-0.2
Nc1c(C(=O)NCCN2CCOCC2)c2nc3ccccc3nc2n1CCc1ccccc1F,12.4,8264,26.9,-2.4,7.9,124.3*
O=C(CSc1nc2ccccc2c(=O)n1-c1ccccc1)c1c[nH]c2ccccc12,0.0,2530,3.1,0.7,-1.4,3.7
Cc1ccc2[nH]c(=O)c(C(c3nnnn3CC3CCCO3)N3CCCc4ccccc43)cc2c1 (stereo unspecified),1.3,6422,7.2,-1.3,-3.4,1.9
O=C(Nc1ccccc1C(=O)N1CCOCC1)C1CCCO1 (stereo unspecified),5.0,19285*,-1.4,6.0,-4.1,-1.8
CCc1nc2ccc(C(=O)NCCOc3ccc(OC)cc3)cn2c1N(CCC(C)C)CCN(C)C,-0.7,3371,-11.7,-2.6,-4.9,1.1
C=CCN=C(NC#N)SCC(=O)c1cccc(OC)c1,?,22163*,13.1,-8.1,-2.5,-0.9
CCCOC(=O)c1cc(-c2ccc(/C=C3/C(=O)N(C)C(=O)C(C#N)=C3C)o2)ccc1Cl,-2.1,22120*,0.6,-1.8,-0.4,-0.7
COc1ccc2c(C)cc(SCC#N)nc2c1,1.5,16543*,17.8,-3.0,-1.6,1.8
CCOc1ccc(C2SCC(=O)Nc3c2c(=O)[nH]n3C2CCCCCC2)cc1 (stereo unspecified),?,24510*,10.9,-7.9,-6.0,-0.5
CC(NC(=O)c1csc2ccccc12)C1CCCO1 (stereo unspecified),?,16909*,10.5,-4.2,1.0,2.7
CCNc1nc(C)cc(COC)c1C#N,0.2,4545,19.2,5.4,2.0,126.8*
Cc1cc(N/N=C2/CCCc3ccccc32)nc2ccccc12,-0.5,4274,-3.8,-0.5,-7.4,5.3
CN(C)C1(CNC(=O)Nc2ccccc2)CCCCC1,-3.6,3527,-3.7,9.3,-13.5,1.2
C=CCn1c(N)c(C(=O)OCC)sc1=S,-0.7,9816,7.1,-14.3,3.6,3.0
CC(C)=CC1C(C(=O)NCCc2ccccc2)C1(C)C (stereo unspecified),-0.2,3650,-4.8,?,1.5,1.0
CC1Oc2ccccc2N(CC(=O)N2CCCCCC2)C1=O (stereo unspecified),-4.7,5138,3.9,-3.1,-2.2,-1.0
Cc1c(OC(=O)c2ccc([N+](=O)[O-])cc2)c2c(c[n+]1C)COC(C)(C)OC2,-0.2,2477,16.2,-9.3,1.5,3.7
COCCNC(=O)CCCCCn1c(=S)[nH]c2ccccc2c1=O,?,22614*,3.0,0.9,2.2,0.8
C[C@H](NC(=O)C1CC(=O)N(c2ccc3c(c2)OCO3)C1)C(=O)NC1CCCCC1 (stereo partly specified),1.4,3920,1.3,5.5,3.2,-2.9
COc1cc(/C=C/C(=O)OCC(=O)N2CCc3ccccc3C2)ccc1O,0.4,9229,56.7*,-1.6,3.7,2.9
SMILES,BoNT A protease,Bead autofluor,GDH-TPI inh,BoNT F protease,Anthrax LF inh2,Mtb FBA inh
COc1cccc(-c2ccc(=O)n(CC(=O)Nc3cc4c(cc3NC(C)=O)OCCO4)n2)c1,?,21027*,2.1,-0.9,1.2,3.6
O=C(N/N=C/c1ccc2c(c1)OCO2)c1cc(-c2ccccc2Cl)nc2ccccc12,1.9,10094,-4.4,22.3,0.9,-1.4
CC(=O)/C(=C\N(C)C)Sc1ccc(C)cc1,-0.7,3560,-6.9,37.7*,?,0.5
CCCCNC(=O)/C(C#N)=C/c1ccc(F)cc1F,-0.2,3329,1.9,-1.1,-6.8,1.7
O=C(N/N=C/c1ccc2c(c1)OCO2)c1ccc(NC(=O)c2ccccc2Cl)cc1,-1.9,2936,35.3*,5.3,2.3,2.0
CC1(C)Cc2c(C#N)c(NC3CCCCC3)nc(-c3ccco3)c2CO1,7.0,6146,9.6,0.1,-6.1,15.1
CC(C)(O)C(=O)N=Nc1c(O)[nH]c2ccccc12,-0.7,4662,2.5,-5.2,0.5,-1.4
Cc1cccc(N2C(=O)CC(N3CCN(C(=O)c4ccccc4)CC3)C2=O)c1 (stereo unspecified),-0.2,23162*,5.1,-0.4,-1.1,8.6
Cc1c(NC(=O)c2n[nH]c(=O)c3ccccc23)c(=O)n(-c2ccccc2)n1C,3.1,21768*,-4.4,4.0,-4.1,-2.0
Cc1c(/C=N/Nc2ccc(F)cc2)c(O)n(C)c(=O)c1C#N,0.3,1988,33.2*,-3.5,0.8,-5.9
COc1ccc(-c2ccnc3nc(Sc4ncc(C(F)(F)F)cc4Cl)nn23)cc1,-1.8,20277*,13.7,-5.3,0.4,+
COCC(=O)N1CCC(n2nccc2NC(=O)CCOc2ccccc2)CC1,1.0,4980,-2.3,4.3,0.7,3.3
NS(=O)(=O)c1ccc(N/N=C/c2ccc[nH]2)c([N+](=O)[O-])c1,-2.4,3927,72.7*,-10.3,-0.5,-7.7
COc1ccc2c(CC(=O)OCC(=O)Nc3sc4c(c3C#N)CCC(C)C4)coc2c1 (stereo unspecified),0.0,2459,2.6,-0.3,-0.1,-6.6
CC(=O)NCCn1ccc2ccccc21,-0.5,2365,6.8,-7.6,2.9,0.8
COc1cccc(/C=C/c2nc(C#N)c(NCC(C)C)o2)c1,.,.,26.9,.,.,+
COC(=O)c1ccc(NC(=O)CSc2nncn2-c2ccccn2)cc1,0.2,4394,6.2,3.9,-3.8,4.6
Cc1cc(C)c2nc(SCC(=O)NCCC3=CCCCC3)cc(C)c2c1,-0.9,8010,16.1,-8.0,-6.6,1.6
COC1OCC(O)C(NC(=O)N(C)N=O)C1O (stereo unspecified),-2.3,2938,7.1,-44.5,-6.5,4.1
Cn1c(=O)c2c(nc(NCc3ccc4c(c3)OCO4)n2Cc2ccc(F)cc2)n(C)c1=O,8.0,18743*,18.3,12.1,-5.8,0.2
CCc1ccc(OCC(=O)NCc2ccco2)c(Br)c1,-0.8,6639,13.9,-11.2,-5.7,0.0
Cc1cccc(OCCC(=O)NCC(c2ccccc2)N(C)C)c1 (stereo unspecified),-1.5,25146*,12.1,1.0,-1.2,0.7
